From PubChem BioAssay (Tox21) come the findings set out here.

SMILES strings stand for the structures. Values without a mark were called inactive. Calls of active or inactive are those of the source. Calls come from the whole dose curve.
% is set by controls: 0 for no effect and ±100 for the full control effect; potency is the fitted concentration of half-maximal effect.

Acetylcholinesterase (Homo sapiens), sequence (P22303 whole entry, looked up): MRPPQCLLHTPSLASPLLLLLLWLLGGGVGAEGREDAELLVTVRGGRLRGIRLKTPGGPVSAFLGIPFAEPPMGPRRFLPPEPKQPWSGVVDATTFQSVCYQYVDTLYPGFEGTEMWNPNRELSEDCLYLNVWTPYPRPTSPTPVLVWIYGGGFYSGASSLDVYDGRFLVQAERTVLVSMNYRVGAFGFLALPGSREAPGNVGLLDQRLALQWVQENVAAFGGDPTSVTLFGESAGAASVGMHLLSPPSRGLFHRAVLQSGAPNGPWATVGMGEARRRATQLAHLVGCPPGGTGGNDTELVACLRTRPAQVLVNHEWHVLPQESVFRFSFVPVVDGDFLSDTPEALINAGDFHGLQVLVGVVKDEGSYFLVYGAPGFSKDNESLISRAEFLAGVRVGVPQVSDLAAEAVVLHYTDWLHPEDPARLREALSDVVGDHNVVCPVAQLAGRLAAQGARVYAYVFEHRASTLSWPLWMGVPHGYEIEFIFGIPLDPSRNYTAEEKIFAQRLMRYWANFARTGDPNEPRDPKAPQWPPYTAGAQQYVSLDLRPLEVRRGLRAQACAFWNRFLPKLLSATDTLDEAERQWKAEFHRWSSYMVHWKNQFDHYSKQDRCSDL

The assay concerns the target Acetylcholinesterase (Homo sapiens) (UniProt P22303). As to the kind of experiment: Acetylcholinesterase (AChE) small molecule antagonists: enzyme-based qHTS assay (AID 1347397). Note: nearly all actives have a fitted effect of over 55% in size. As to conditions: Potency: AChE enzyme activity inhibition; series mostly up to 115 µM; activity change, negative = inhibition: at the top concentration. A digest of the protocol:
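Colorimetric DTNB read-out of thiocholine released from acetylthiocholine by recombinant human AChE (50 mU/mL as dispensed). Compounds were preincubated 30 min at RT before substrate/DTNB addition, with a 10 min RT reaction.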
In the case of `Cc1cc(C)c(C2=C(OC(=O)CC(C)(C)C)C3(CCCC3)OC2=O)c(C)c1`, the “activity change, negative = inhibition” value is 1.29%.

`Brc1c(Br)c(Br)c(Oc2c(Br)c(Br)c(Br)c(Br)c2Br)c(Br)c1Br`: the activity change, negative = inhibition is -1.63% [at 23.6 µM].

As for `CCCCOP(=O)(CCCC)OCCCC`, the “activity change, negative = inhibition” value is 1.63%.

Consider `Cn1cc(C2=C(c3cn(C4CCN(Cc5ccccn5)CC4)c4ccccc34)C(=O)NC2=O)c2ccccc21`, for which the “activity change, negative = inhibition” value was 0.415% [at 53 µM].

On to `C[C@@H](Oc1ccc(Cl)cc1Cl)C(=O)O`, for which the “activity change, negative = inhibition” value is 0.816%.

For `C[CH2][Hg][N]1C(=O)C2C(C1=O)C1(Cl)C(Cl)=C(Cl)C2(Cl)C1(Cl)Cl` (stereo not drawn), the activity change, negative = inhibition was -5.88% [at 23.6 µM].

Take `CC[C@H](C)[C@H]1O[C@]2(C=C[C@@H]1C)C[C@@H]1C[C@@H](C/C=C(\C)[C@@H](O[C@H]3C[C@H](OC)[C@@H](O[C@H]4C[C@H](OC)[C@@H](O)[C@H](C)O4)[C@H](C)O3)[C@@H](C)/C=C/C=C3\CO[C@@H]4[C@H](O)C(C)=C[C@@H](C(=O)O1)[C@]34O)O2`: the “activity change, negative = inhibition” value was 1.06% [at 53 µM].

`[CH3][Hg][Cl]`: the “activity change, negative = inhibition” value was -0.13%.

Regarding `ClCCN1CCOCC1`, the “activity change, negative = inhibition” value was -1.91%.

As to `Cc1cc(C(C)(C)c2cc(C)c(O)c(C)c2)cc(C)c1O`, the “activity change, negative = inhibition” value is -2.58%.

For `C=CC(=O)OCCCCOC(=O)C=C`, the “activity change, negative = inhibition” value was -0.245%.

Turning to `O=[N+]([O-])c1cc(Cl)ccc1Cl`, the “activity change, negative = inhibition” value is 1.77%.

In the case of `ClC1=C(Cl)[C@]2(Cl)[C@@H]3[C@@H](Cl)[C@@H](Cl)C[C@@H]3[C@@]1(Cl)C2(Cl)Cl`, the “activity change, negative = inhibition” value was 0.953%.

Turning to `C=CC(=O)OCC(COC(=O)C=C)(COC(=O)C=C)COC(=O)C=C`, the “activity change, negative = inhibition” value was -0.345%.

With `Oc1ccc(C(c2ccc(O)cc2)(C(F)(F)F)C(F)(F)F)cc1`, the “activity change, negative = inhibition” value is -9.07%.

Consider `Clc1ccc(C(c2ccccc2Cl)C(Cl)(Cl)Cl)cc1` (stereo not drawn), for which the Potency entry is “inactive”.

Regarding `CC1(C)C(/C=C(\Cl)C(F)(F)F)C1C(=O)OC(C#N)c1cccc(Oc2ccccc2)c1` (stereo not drawn), the “activity change, negative = inhibition” value was -9.63%.

Take `Nc1ccc([N+](=O)[O-])cc1Cl`: the “activity change, negative = inhibition” value is 13.4%.

With `Cc1cc(N=Nc2ccccc2C)ccc1N`, the Potency result is “inactive”.

On to `CC(=O)c1cc(C(C)(C)C)cc2c1CCC2(C)C`, for which the “activity change, negative = inhibition” value is -0.0476%.

On to `CCOP(=S)(OCC)SCS(=O)(=O)CC`, for which the Potency was 7.1 µM (active).

Turning to `Cc1ccc(CCl)cc1`, the “activity change, negative = inhibition” value was 0.284%.

As to `CC(C)(C)c1ccc(CSc2cnn(C(C)(C)C)c(=O)c2Cl)cc1`, the “activity change, negative = inhibition” value was 0.46%.

In the case of `O=[N+]([O-])c1c2ccccc2cc2ccccc12`, the “activity change, negative = inhibition” value was 2.32%.

Take `Oc1c(Cl)c(Cl)cc(Cl)c1Cl`: the “activity change, negative = inhibition” value was 0.545%.

As for `CCCN(CCC)CCc1c[nH]c2ccccc12`, the “activity change, negative = inhibition” value was 1.53%.

As to `BrCC(Br)c1ccccc1` (stereo not drawn), the “activity change, negative = inhibition” value was 2.45%.

For the compound `COC12CC[C@@]3(C[C@@H]1C(C)(O)C(C)(C)C)[C@H]1Cc4ccc(O)c5c4[C@@]3(CCN1CC1CC1)[C@H]2O5` (stereo partly drawn), the “activity change, negative = inhibition” value was 1.88%.

As to `C[C@@H]1O[C@@H](O[C@@H]2C=C3CC[C@@H]4[C@H](CC[C@]5(C)[C@@H](c6ccc(=O)oc6)CC[C@]45O)[C@@]3(C)CC2)[C@H](O)[C@H](O)[C@H]1O`, the “activity change, negative = inhibition” value is 0.277% [at 53 µM].

`CC(O)C#N` (stereo not drawn): the “activity change, negative = inhibition” value is 2.04%.

Take `N#CC(Cl)Cl`: the “activity change, negative = inhibition” value is 0.683%.

As to `COc1cc(C=O)cc2c1[C@H](COC(N)=O)[C@]1(OC(C)=O)ON2C[C@H]2[C@@H]1N2C(C)=O`, the “activity change, negative = inhibition” value was 0.194%.

As for `O=C(CCl)Nc1ccccc1`, the “activity change, negative = inhibition” value is 0.152%.

`Oc1cc(Cl)c(Cl)c(Cl)c1`: the “activity change, negative = inhibition” value is -3%.

Consider `CC(=[OH+])/C=C(/C)[O-].CC(=[OH+])/C=C(\C)[O-].CC(=[OH+])/C=C(\C)[O-].[Fe]`, for which the “activity change, negative = inhibition” value was -0.409%.

For `ClC(Cl)=C(c1ccc(Cl)cc1)c1ccc(Cl)cc1`, the Potency entry was “inactive”.

Turning to `NNC(=O)c1ccccc1`, the “activity change, negative = inhibition” value was 2.04%.

Regarding `Nc1ccc(Cc2ccc(N)c(Cl)c2)cc1Cl`, the “activity change, negative = inhibition” value was -3.54%.
